# Experiments:
# Details in all cases: concentration: 1 μM, replicates: in singlicate; n = 1
# [1] = tested on: CSNK1G1
# [2] = tested on: CSNK1G2
# [3] = tested on: CSNK1G3
# [4] = tested on: CSNK2A1
# [5] = tested on: CSNK2A2
# [6] = tested on: T1, CTK
# T1 construct: gene MATK
# [7] = tested on: DAPK1
# [8] = tested on: DAPK2
# [9] = tested on: DAPK3
# [10] = tested on: T2, DCAMKL1
# T2 construct: gene DCLK1
# [11] = tested on: T3, DCAMKL2
# T3 construct: gene DCLK2
# [12] = tested on: T4, DCAMKL3
# T4 construct: gene DCLK3
# [13] = tested on: DDR1
# [14] = tested on: DDR2
# [15] = tested on: T5, DLK
# T5 construct: gene MAP3K12
# [16] = tested on: T6, DMPK2
# T6 construct: gene CDC42BPG
# [17] = tested on: DMPK
# [18] = tested on: T7, DRAK1
# T7 construct: gene STK17A
# [19] = tested on: T8, DRAK2
# T8 construct: gene STK17B
# [20] = tested on: DYRK1A
# 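Further: KINOMEscan kinase panel screen.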
Compound,%Inh [1],%Inh [2],%Inh [3],%Inh [4],%Inh [5],%Inh [6],%Inh [7],%Inh [8],%Inh [9],%Inh [10],%Inh [11],%Inh [12],%Inh [13],%Inh [14],%Inh [15],%Inh [16],%Inh [17],%Inh [18],%Inh [19],%Inh [20]
NCCC(NC(=O)c1cc(Br)c(-c2ccnc3[nH]ccc23)s1)c1ccccc1.O=C(O)C(F)(F)F.O=C(O)C(F)(F)F (stereo not shown) [GSK1307810],83%,99%,99.2%,98.9%,94.7%,0%,6%,28%,29%,25%,0%,0%,0%,26%,33%,99.8%,64%,74%,0%,44%
CC(C)NCC(Cc1ccccc1)NC(=O)c1cc(Br)c(-c2ccnc3[nH]ccc23)s1.Cl.Cl (stereo not shown) [GSK1383281],13%,14%,29%,59%,46%,0%,18%,0%,37%,34%,0%,54%,0%,13%,24%,50%,32%,0%,4%,17%
O=C1NC(=O)C(c2ccccc2Cl)=C1Nc1cccc(Cl)c1 [SB-342409],14%,0%,26%,0%,0%,24%,0%,0%,15%,13%,10%,14%,9%,0%,0%,75%,1%,1%,0%,61%
Fc1cc(Cl)ccc1Nc1ccnc2cc(-c3ccc(CN4CCSCC4)o3)ccc12 [GW560106],0%,0%,14%,0%,100%,0%,0%,0%,11%,7%,0%,42%,96.1%,69%,46%,0%,8%,23%,0%,0%
COc1cccc2c(-c3ccncc3)c(-c3ccc(F)cc3)nn12 [GW468513],10%,14%,31%,11%,12%,8%,0%,0%,21%,0%,0%,0%,96.2%,90%,46%,98.9%,0%,0%,0%,15%
